14 compounds from PubChem BioAssay can be followed below.

The source made the active and inactive calls.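 The calls were made as follows, unless noted: active = inhibition at or above 50% at 10 µM; inactive = inhibition below 50%.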

Assay [1] is described as follows: inhibitors of TNFa-induced NFkB p65 translocation, primary screen, imaging, HUVEC, MLSMR starter and 10KST1 sets (AID 438;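 active = inhibition above 20% together with a positive visual image hit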;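 also: compound added about 3h40 before a 20 min TNFalpha stimulation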;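 as to inhibition: signal is the nuclear over cytoplasmic p65 intensity ratio per well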). The note with it: HUVEC TNFa-induced p65 nuclear translocation; cell count: measured here: nuclei count (cytotoxicity indicator), at 2.08 µM; inhibition: at 2 µM, stronger effect = higher value, 0% TNFa-plus-vehicle, 100% no-TNFa wells.
Assay [2] can be described thus: inhibitors of mutant huntingtin aggregation, primary screen, imaging, exon1htt(103Q)mCFP cells, high-content imaging (AID 483;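 active = visual image review flags a hit and inhibition of aggregation exceeds 20%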;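 also: compound exposure lasted 3 days before fixation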;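 as to nuclei count: percent of the per-plate median nuclei count of sample wells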). The note with it: exon1htt(103Q)mCFP cell line, aggregate imaging, at 2 µM; inhibition of aggregation: stronger effect = higher value; nuclei count: measured here: cell count, toxicity.
Assay [3] can be described thus: inhibitors of E-selectin induction by TNFa, primary screen, imaging, HUVEC, immunofluorescence, MLSMR starter and 10KST1 sets (AID 487;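 active = visually confirmed hit in the image check and inhibition above 20%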;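 as to inhibition: signal is fraction of cell area covered by stained E-selectin grains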;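 as to nuclei count: 100% = median nuclei count of all wells on the same plate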). The conditions noted are these: HUVEC TNFalpha-induced E-selectin immunofluorescence imaging, at 2 µM; inhibition: stronger effect = higher value; nuclei count: measured here: cell number, toxicity.
In assay [4] the target is Voltage-gated potassium channel subunit beta-2 (Rattus norvegicus) (UniProt P62483). As to the kind of experiment: KvBeta enzyme negative modulators, primary screen, biochemical, NADPH fluorescence (AID 622;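 active = fluorescence slope higher than the sample average by over 3 SD, cut at about -0.22 in these data, passing the limit was not always enough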;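 also: slope of raw intensity against log time taken from 70 to 1610 s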). The note with it: recombinant KvBeta, 4-cyanobenzaldehyde reduction, at 10 µM, stronger effect = higher value.
Assay [5] shares this target. As to the kind of experiment: KvBeta positive modulators, primary screen, biochemical, NADPH fluorescence (AID 623;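 active = NADPH fluorescence slope more negative than the mean of all samples by about 3 SD, 99.7% confidence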;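 also: fluorescence intensity change per second fitted from 20 to 320 s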). The note with it: Recombinant KvBeta, NADPH fluorescence decrease slope, 10 min; at 10 µM; stronger effect = lower value.
For assay [6], the target named is Alpha-2C adrenergic receptor (Homo sapiens) (UniProt P18825). As to the kind of experiment: modulators of alpha2C/GIRK thallium flux, primary screen, cell-based, HEK293 alpha2C/GIRK1/2 (AID 624;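 active = fluorescence slope after compound addition differing from the mean of all screened samples at 99.7% confidence, in either direction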;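 also: slope of fluorescence ratio to pre-addition baseline per second over 15 to 24 s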). The note with it: thallium flux BTC fluorescence, at 10 µM, actives lie on both sides.
Assay [7] in a line: inhibitors of Sendai virus-induced IRF3 signaling, primary screen, TLR/RLR signaling modifier project, cell-based, Sendai virus stimulus, luciferase, 10K MLSCN set (AID 602276).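 Also: firefly luciferase from ISG56 promoter only with Renilla not read in this screen; 0% = Sendai virus plus DMSO and 100% = medium plus DMSO without virus.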 The note with it: HEK293 RL24 IRF3 luciferase reporter, at 10 µM, stronger effect = higher value. (A reporter such as luciferase makes a cellular process visible.)
The nature of assay [8]: inhibitors of poly I:C-induced TLR3 signaling, primary screen, cell-based, poly I:C stimulus, luciferase, 10K MLSCN set (AID 602277;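 active = inhibition of the reporter signal at or above 50%; inactive = inhibition below 50%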). The conditions noted are these: HEK293-TLR3 RL24 IRF3 luciferase reporter, at 10 µM, stronger effect = higher value.

Voltage-gated potassium channel subunit beta-2 (Rattus norvegicus), sequence (P62483 whole entry, looked up): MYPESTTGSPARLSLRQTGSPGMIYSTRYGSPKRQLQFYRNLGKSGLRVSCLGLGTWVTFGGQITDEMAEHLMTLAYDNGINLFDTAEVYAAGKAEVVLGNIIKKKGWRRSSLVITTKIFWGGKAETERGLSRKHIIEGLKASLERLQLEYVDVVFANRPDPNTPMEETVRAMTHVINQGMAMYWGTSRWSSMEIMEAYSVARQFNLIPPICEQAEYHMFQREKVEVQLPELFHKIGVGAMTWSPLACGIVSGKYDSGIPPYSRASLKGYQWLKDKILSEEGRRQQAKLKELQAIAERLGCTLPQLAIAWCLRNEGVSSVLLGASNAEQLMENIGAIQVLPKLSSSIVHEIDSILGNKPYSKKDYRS
Alpha-2C adrenergic receptor (Homo sapiens), sequence (P18825 whole entry, looked up): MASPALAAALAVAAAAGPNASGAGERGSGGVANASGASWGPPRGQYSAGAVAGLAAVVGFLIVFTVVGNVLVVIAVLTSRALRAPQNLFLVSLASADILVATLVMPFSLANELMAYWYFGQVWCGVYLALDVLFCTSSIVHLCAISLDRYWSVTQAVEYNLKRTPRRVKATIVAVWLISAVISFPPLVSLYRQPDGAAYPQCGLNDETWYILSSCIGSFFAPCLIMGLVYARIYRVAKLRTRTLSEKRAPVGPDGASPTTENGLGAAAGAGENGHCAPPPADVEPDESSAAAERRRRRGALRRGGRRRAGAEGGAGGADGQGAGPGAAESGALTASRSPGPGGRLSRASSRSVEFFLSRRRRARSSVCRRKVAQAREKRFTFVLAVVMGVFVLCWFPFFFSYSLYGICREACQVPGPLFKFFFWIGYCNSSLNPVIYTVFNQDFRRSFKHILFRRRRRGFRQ

The inhibition is the change of the read-out against control, counted positive when it falls. For the compound `CCn1ncc(Cl)c1C(=O)Nc1ccncc1`, the cell count in assay [1] was 587. For the same compound, the inhibition in assay [1] was -6.1% (inactive); in assay [3], -41% (inactive); in assay [7], 3.99% (inactive); in assay [8] it was -1.03% (inactive). Further, the inhibition of aggregation in assay [2] is -21.9% (inactive). For the same compound, the nuclei count came to 56.2% in assay [2] and 101% in assay [3]. Further, in assay [4], the fluorescence slope is -0.577 (inactive). Also, in assay [5], the NADPH fluorescence slope is -5.6e-05 (inactive). Further, the slope in assay [6] was 0.00342 (inactive).

Take `CCC(C)C(=O)Nc1nc2c(s1)C(=O)CC(C)(C)C2` (centres undefined): in assay [1], the cell count was 612. For the same compound, the inhibition was 6.9% (inactive) in assay [1], -8.8% (inactive) in assay [3], -7.18% (inactive) in assay [7] and -6.11% (inactive) in assay [8]. Moreover, the inhibition of aggregation in assay [2] was -4.2% (inactive). Besides, the nuclei count in assay [2] amounted to 102%; in assay [3], 115%. Further, the fluorescence slope in assay [4] is -0.553 (inactive). Also, the NADPH fluorescence slope in assay [5] was -2.6e-05 (inactive). In assay [6], the slope is 0.00723 (inactive).

With `CCOC(=O)N1CCN(C(=O)CSc2nnc(COc3ccccc3)o2)CC1`, the cell count in assay [1] was 596. Further, the inhibition was 4.7% (inactive) in assay [1], -3.6% (inactive) in assay [3], -13.9% (inactive) in assay [7] and 10.1% (inactive) in assay [8]. Moreover, the inhibition of aggregation in assay [2] is -3.5% (inactive). In addition, the nuclei count was 105% in assay [2] and 112% in assay [3]. For the same compound, the fluorescence slope in assay [4] is -0.565 (inactive). For the same compound, the NADPH fluorescence slope in assay [5] is 1.8e-05 (inactive). Also, the slope in assay [6] was 0.00595 (inactive).

For `Cc1cc(C)n(CC(=O)O)n1`, in assay [1], the cell count turned out to be 341. The inhibition in assay [1] was -1.8% (inactive); in assay [3] it was -49.5% (inactive); in assay [7], 12.8% (inactive); in assay [8], 18.3% (inactive). Besides, the inhibition of aggregation in assay [2] was -4.2% (inactive). The nuclei count in assay [2] worked out at 102%; in assay [3] it was 121%. Further, the fluorescence slope in assay [4] was -0.317 (inactive). Moreover, in assay [5], the NADPH fluorescence slope is -5.4e-05 (inactive). The slope in assay [6] was 0.0047 (inactive).

`COc1ccc(NC(=O)C2CCCN2S(=O)(=O)c2cccc3cccnc23)c(OC)c1` (centres undefined): the cell count in assay [1] worked out at 645. For the same compound, the inhibition was -8.6% (inactive) in assay [1], -59.6% (inactive) in assay [3], 1.34% (inactive) in assay [7] and 38.4% (inactive) in assay [8]. The inhibition of aggregation in assay [2] is 2.8% (inactive). Moreover, the nuclei count was 77.7% in assay [2] and 103% in assay [3]. In assay [4], the fluorescence slope is -0.626 (inactive). In assay [5], the NADPH fluorescence slope is 2.3e-06 (inactive). The slope in assay [6] is 0.00652 (inactive).

On to `COc1cc2c(cc1NCc1ccccn1)oc1ccccc12`, for which the cell count in assay [1] was found to be 304. Moreover, the inhibition in assay [1] was -1.5% (inactive); in assay [3], -27.9% (inactive); in assay [7] it was -24.8% (inactive); in assay [8], -70.7% (inactive). Moreover, the inhibition of aggregation in assay [2] is 20.3% (inactive). The values for the nuclei count in assay [2] and in assay [3] were 66.4% and 90.6%, respectively. For the same compound, in assay [4], the fluorescence slope is -0.365 (inactive). In assay [5], the NADPH fluorescence slope is -4.6e-05 (inactive). In assay [6], the slope is 0.00538 (inactive).

As for `CCc1nc(N)c(C#N)c(-c2ccncc2)c1C`, the cell count in assay [1] was found to be 598. For the same compound, the inhibition was 6.3% (inactive) in assay [1], -24.5% (inactive) in assay [3], 9.38% (inactive) in assay [7] and 19.4% (inactive) in assay [8]. Further, the inhibition of aggregation in assay [2] was -19.7% (inactive). For the same compound, the results for the nuclei count in assay [2] and in assay [3] were 100% and 106%, respectively. The fluorescence slope in assay [4] was -0.605 (inactive). Further, the NADPH fluorescence slope in assay [5] was -3.1e-05 (inactive). Further, the slope in assay [6] was 0.00327 (inactive).

For the compound `O=c1c(CN2CCN(Cc3ccccc3)CC2)coc2ccc(Cl)cc12`, in assay [1], the cell count was 463. For the same compound, the inhibition in assay [1] is -1.6% (inactive); in assay [3], -69.1% (inactive); in assay [7] it was -2.78% (inactive); in assay [8], 4.22% (inactive). Also, the inhibition of aggregation in assay [2] was -1.1% (inactive). Also, the nuclei count came out at 113% in assay [2] and 125% in assay [3]. In addition, the fluorescence slope in assay [4] was -0.41 (inactive). The NADPH fluorescence slope in assay [5] is -0.000112 (inactive). In addition, the slope in assay [6] is 0.00599 (inactive).

In the case of `N#Cc1nc(COc2ccccc2)oc1NCCCn1ccnc1`, in assay [1], the cell count is 371. The inhibition in assay [1] was 5.2% (inactive); in assay [3], 6.7% (inactive); in assay [7], -11.6% (inactive); in assay [8] it was -1.22% (inactive). For the same compound, in assay [2], the inhibition of aggregation is 0.8% (inactive). Besides, the nuclei count in assay [2] was 95.5%; in assay [3], 90.9%. Besides, the fluorescence slope in assay [4] is -0.629 (inactive). In addition, in assay [5], the NADPH fluorescence slope was -1.3e-05 (inactive). For the same compound, the slope in assay [6] was 0.00641 (inactive).

For `Cn1c(SCc2nnc3n2CCCCC3)nc2ccccc21`, the cell count in assay [1] worked out at 252. The inhibition in assay [1] was -15.3% (inactive); in assay [3], -94.2% (inactive); in assay [7] it was 14% (inactive); in assay [8], 20% (inactive). Further, the inhibition of aggregation in assay [2] is -3.3% (inactive). The nuclei count in assay [2] was 94.7%; in assay [3], 127%. Also, in assay [4], the fluorescence slope was -0.433 (inactive). For the same compound, the NADPH fluorescence slope in assay [5] is -2.7e-05 (inactive). Besides, the slope in assay [6] was 0.00588 (inactive).

In the case of `COc1cc(CN2CCN(C(=O)CC(C)C)CC2)cc(OC)c1O`, the cell count in assay [1] was found to be 642. For the same compound, the inhibition in assay [1] was -11% (inactive); in assay [3] it was -52.5% (inactive); in assay [7], 5.89% (inactive); in assay [8] it was 16% (inactive). Besides, the inhibition of aggregation in assay [2] was -4.6% (inactive). The nuclei count came to 99.7% in assay [2] and 90.3% in assay [3]. Moreover, in assay [4], the fluorescence slope is -0.583 (inactive). For the same compound, the NADPH fluorescence slope in assay [5] is -2.8e-05 (inactive). Moreover, the slope in assay [6] was 0.00548 (inactive).

Take `Cn1c(=O)c(C(=O)Nc2cccnc2)c(O)c2ccccc21`: the cell count in assay [1] is 632. In addition, the inhibition in assay [1] is 5.5% (inactive); in assay [3] it was -74% (inactive); in assay [7], -29.2% (inactive); in assay [8], -42.3% (inactive). The inhibition of aggregation in assay [2] was 0.5% (inactive). The nuclei count in assay [2] is 128%; in assay [3], 112%. Moreover, in assay [4], the fluorescence slope was -0.479 (inactive). For the same compound, the NADPH fluorescence slope in assay [5] is -4.8e-05 (inactive). Also, the slope in assay [6] is 0.0062 (inactive).

Take `COc1ccccc1N1CCN(C(=O)c2cc(C3CC3)on2)CC1`: the cell count in assay [1] amounted to 626. The inhibition was -8.7% (inactive) in assay [1], 1.1% (inactive) in assay [3], -5.11% (inactive) in assay [7] and 26.8% (inactive) in assay [8]. For the same compound, the inhibition of aggregation in assay [2] was -1.6% (inactive). For the same compound, the nuclei count came out at 85.4% in assay [2] and 95.8% in assay [3]. The fluorescence slope in assay [4] is -0.607 (inactive). For the same compound, the NADPH fluorescence slope in assay [5] was -3.3e-05 (inactive). Besides, the slope in assay [6] was 0.00629 (inactive).

For `O=C(NCCC1=CCCCC1)N[C@@H](Cc1ccccc1)C(=O)O`, in assay [1], the cell count stood at 377. The inhibition in assay [1] is -3.9% (inactive); in assay [3], -24.3% (inactive); in assay [7] it was -1.48% (inactive); in assay [8], 0.553% (inactive). In addition, the inhibition of aggregation in assay [2] is -1.8% (inactive). Further, the nuclei count in assay [2] stood at 108%; in assay [3], 115%. For the same compound, the fluorescence slope in assay [4] is -0.447 (inactive). For the same compound, in assay [5], the NADPH fluorescence slope was -0.000113 (active). In assay [6], the slope was 0.00549 (inactive).
